Source: PubChem
This is a sample that favours compounds with a hit; in the whole collection about 13% have one here.
Pf growth 96h – Primary qHTS for delayed death inhibitors of the malarial parasite plastid, 96 hour incubation; P. falciparum luciferase reporter growth, 96 h; Potency, µM (series often up to 28.7 µM), inactives show top-dose activity change, negative = inhibition, usual class: inhibitors; actives 6.9% (n = 320,000); AID 504834, 2011; note: potency is the fitted concentration of half-maximal effect
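Plates of compound plus infected erythrocytes (2% hematocrit, 0.05% parasitemia final) incubate 96 hours, 37 C, 5% CO2. Detection reagent added; reduced luminescence from the parasites' luciferase reporter flags inhibition.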
HCV inh – qHTS Assay for Inhibitors of Hepatitis C Virus (HCV). Huh7.5.1 HCVcc-Cre infection, luciferase reporter, 44 h. Potency, µM (doses to about 41.8 µM), inactives show top-dose activity change, negative = inhibition, usual class: inhibitors. actives 3.4% (n = 340,000). AID 651820, 2012; note: potency is the fitted concentration of half-maximal effect
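Cells (1,000/well) were plated 4 h before compound, then infected with HCVcc-Cre virus (~0.5 moi). After 44 h further culture, infection was read as luciferase luminescence following a 15 min substrate incubation at room temperature.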
Pf growth 48h – Primary qHTS for delayed death inhibitors of the malarial parasite plastid, 48 hour incubation. P. falciparum luciferase growth in erythrocytes, 48 h. actives 5.9% (n = 310,000). Potency, µM (doses to about 28.7 µM), for the others: at the top dose activity change, negative = inhibition, usual class: inhibitors; note: potency is the fitted concentration of half-maximal effect
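In quantitative HTS format, infected erythrocytes bearing luciferase-reporter parasites were treated for a single generation at 37 C. Luminescence after adding detection reagent served as the growth measure.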
HCMV inh – qHTS Assay for inhibitors of the human cytomegalovirus (HCMV). HFF cells, HCMV-luciferase reporter, 72 h; hits give low values. activity change, negative = inhibition, % at 57.5 µM. actives 4.5% (n = 410,000). AID 1259415, 2018; in the data active = activity change below about -60%; inconclusive = no clear call, values can overlap the other calls; inactive = above about -39%
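Compounds were evaluated in HFFs infected with an HCMV luciferase reporter virus (MOI 1 PFU/cell). Luciferase in lysates collected 72 h post infection served as the replication measure.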
Starred values were filed as active, the others as inactive; ? = inconclusive; · = no result given; [ ] = dose if it differs, or a comment. Unless noted, calls come from the whole dose curve; as a rule, active = well fitted inhibition curve with a large enough effect; inconclusive = small, poorly fitted or top-dose-only effect, or another doubt; inactive = no such curve, though single readings can be large or run the other way. % is set by controls: 0 for no effect and ±100 for the full control effect.

SMILES | Pf growth 96h | HCV inh | Pf growth 48h | HCMV inh
CSc1ncc(C(=O)NCc2ccc(C)cc2)c(-c2ccccc2)n1 | · | · | · | 7
OCCCc1nc2ccccc2n1CCc1ccccc1 | ? | 14% | ? | -20
Cc1ccc2nc(-c3cccc(-c4cccc(Cl)c4)c3)c(NCc3ccccc3)n2c1 | 10µM* | -19% | 7.4µM* | -23
COc1cccc(OC)c1C(=O)NC(C)CCc1ccccc1 (centres undefined) | ? | 14% | 24% | 9
COC(=O)C1=C(c2ccc(OCc3ccccc3)cc2)C[C@@H]2CC[C@H]1N2C(=O)NCc1ccc2[nH]ccc2c1 | · | · | · | -20
O=C1c2ccccc2-c2onc3ccc(NCc4ccco4)c1c23 | 25% | 10µM* | -28% | ·
Cc1ccc(C)c(N2CCN(C(=O)C34CC5CC(C3)CC(n3nnc(C)n3)(C5)C4)CC2)c1 | ? | 18µM* | 10µM* | -38
Cc1cccc(NC(=S)N/N=C2/CCCCc3ccccc32)c1 | ? | -71% | ? | 7
NC(c1csc(NC(=O)Nc2cccc(Cl)c2)n1)c1ccccc1Cl (centres undefined) | · | · | · | -76*
CC(C)(C)OC(=O)N1CCC(c2c(C(=O)NCCN3CCOCC3)cnn2-c2cccc(F)c2)CC1 | · | · | · | 16
COc1cc(C2C(C(=O)Nc3ccc(C)cc3C)=C(C)Nc3nc(SCc4ccccc4)nn32)cc(OC)c1OC (centres undefined) | · | · | · | -74*
Cc1ccc2c(CN3CCN(Cc4ccccc4)CC3)cc(=O)oc2c1C | ? | -20% | 0% | 22
Fc1ccccc1N1CCN(CCCc2ccccc2)CC1 | 12µM* | 6% | 0% | -35
CCOc1ccccc1NC(=O)c1c(NC(=O)C(C)Oc2ccc(Cl)cc2)sc2c1CCCCC2 (centres undefined) | · | · | · | -31
COc1ccc(C(=O)Nc2ccc(C(=O)N3CCC(C)CC3)cc2)cc1OC | 2.6µM* | -11% | ? | -8
Cc1cccc(NC(=S)/N=C(\N)Nc2nc(C)c3ccc(C)cc3n2)c1 | ? | 2µM* | 13µM* | -33
COc1cc(/C=C(\C#N)C(N)=O)ccc1OCc1c(C)no[n+]1[O-] | 0% | 7% | -15% | -23
CCOC(=O)Cc1ccc(NC(=O)N2CCOc3ccc(C)cc32)cc1 | · | · | · | -3
CCN(CC)S(=O)(=O)c1cccc(-c2cn3cccnc3n2)c1 | 15µM* | 11% | 4.1µM* | -22
Cc1ccc(CCN2CC(C(=O)NCCN3CCOCC3)CC2=O)cc1 (centres undefined) | 12µM* | -13% | 13% | 30
CN(C)c1ccc(CNC(=O)Cn2ccc3cc(S(=O)(=O)N4CCCCCC4)ccc32)cc1 | · | · | · | -8
COc1ccc(S(=O)(=O)Nc2cc3c4c(oc3c3ccccc23)CCCC4=O)cc1 | 9.3µM* | ? | · | -6
CCCCN1C(=N)C(CC)(CC)C(=O)NC1=O | 15µM* | -4% | 7% | -24
O=C(NC(=S)N1CCN(c2nc(-c3ccccc3)cs2)CC1)c1cccnc1 | ? | 4% | 10µM* | ?
Cc1cc(OCc2cc(C(=O)NC(C)c3cnn(C)c3)no2)cc(C)c1Cl (centres undefined) | · | · | · | 75
SMILES | Pf growth 96h | HCV inh | Pf growth 48h | HCMV inh
CCCCN(CC)C(=O)CCNS(=O)(=O)c1ccc2c(c1)c(=O)n(C)c(=O)n2C | · | · | · | -8
O=C(Nc1ccncc1)Nc1ccc(F)cc1F | 35% | 10% | 9.3µM* | 17
C#CCSc1nc2sc3c(c2c(=O)n1-c1cccc(OC)c1)CCN(C(C)=O)C3 | · | · | · | -30
CC1Cc2ccccc2N1C(=O)CCNS(=O)(=O)c1cccc2nsnc12 (centres undefined) | 2.6µM* | 2% | -11% | 3
COc1ccccc1-c1cc(C(=O)N2CCN(c3ccc(F)cc3)CC2)no1 | 8.3µM* | ? | 35% | 14
Cn1nccc1C(=O)NC1CCCc2c1cnn2-c1ccc(C(C)(C)C)cc1 (centres undefined) | -14% | ? | -21% | -61*
O=C1NCCOC(=O)[C@H](Cc2ccc(F)cc2)CC/C=C/C[C@@H]1CC(=O)N(CCO)Cc1ccccc1 | · | 8% | · | -35
COc1ccccc1CNC(=O)CCCn1c(=O)c2ccccc2n(Cc2ccccc2C#N)c1=O | · | · | · | -3
O=S(=O)(NCCNc1ncc(C(F)(F)F)cc1Cl)C(F)(F)F | 31% | ? | 6% | -71*
COc1ccc(CNC(=O)CCn2c(=O)c3cccn3c3ccc(F)cc32)cc1OC | · | · | · | -27
c1ccc2c(c1)[nH]c1ccccc12 | · | 13% | · | ·
Fc1ccc(NC(=S)Nc2cccc(Cl)c2)cc1 | 19% | ? | 20% | -73*
Cc1cc2ccccc2c(=O)n1CC(=O)N(C)c1ccc(F)cc1 | 10µM* | 7% | 11% | -103*
Cc1ccc2[nH]c3c(c2c1)CN(C(=O)CN1C[C@H]2C[C@@H](C1)c1cccc(=O)n1C2)CC3 | ? | 12% | ? | -6
CCOC(=O)c1ccc2c(c1)N(Cc1ccccc1)C(=O)c1ccccc1S2 | · | · | · | -18
Cc1ccccc1NC(=O)C1Cc2ccccc2CN1C(=O)OCc1ccccc1 (centres undefined) | 13µM* | ? | -23% | -25
COC(=O)c1c(NC(=O)CN2CCN(c3ccccc3)CC2)c2c(C)cccc2n1C | 5.9µM* | -20% | · | 10
Cc1ccc2c(c1)c1c(c(=O)n(-c3ccccc3C)c(=O)n1CC(=O)NCCC1=CCCCC1)n2C | · | · | · | 18
O=C1Nc2cccnc2N(C(=O)CCl)c2ccccc21 | ? | 16µM* | 0%[0.00184 µM] | ?
COc1ccc(NC(=O)CSc2nc3c(oc4ccccc43)c(=O)n2-c2ccccc2)cc1OC | · | · | · | -22
CCOC(=O)c1cc(CC)sc1NC(=O)COc1ccccc1C | · | · | · | -6
CCOC(=O)c1c(C)oc2ncnc(Nc3ccc(OC)cc3OC)c12 | · | · | · | 12
Cc1nc(-c2ccc(S(=O)(=O)N3CCN(c4cccc(Cl)c4)CC3)cc2)co1 | · | · | · | -11
CCc1ccc(-c2nc(CS(=O)CC(=O)NCCc3ccc(Cl)cc3)c(C)o2)cc1 (centres undefined) | · | · | · | -3
O=C(c1cc(COc2cccc(C(F)(F)F)c2)on1)N1C[C@H]2CC[C@H]1C2 | 36% | -21% | 18% | -13
COc1cccc(S(=O)(=O)NCc2ccc(C(=O)Nc3cccc(Cl)c3)cc2)c1 | 9.3µM* | 10µM* | · | -12
C=CCN(C(=O)C1CSC2(C)CCC(=O)N12)c1nc(-c2ccccc2)cs1 (centres undefined) | ? | ? | 12µM* | -7
N[C@@H](CO)c1cn([C@@H](Cc2cc3ccccc3[nH]2)C(=O)N2CCNCC2)nn1 | 64% | 30% | 53% | -6
Cc1ccc(-n2c3nc(=O)n(C)c(=O)c-3cc3c(Cl)cccc32)c(C)c1 | · | · | · | 1
Cc1cc(C)c2nc(N(Cc3cccnc3)C(=O)c3cccs3)sc2c1 | · | · | · | 0
